Screening data as filed in PubChem BioAssay.
JMJD2A Tudor inh: qHTS Assay for Inhibitors of JMJD2A-Tudor Domain. Lysine-specific demethylase 4A (Homo sapiens), O75164. AlphaScreen JMJD2A-Tudor / H3K4me3 peptide binding. Potency, µM (series often up to 114 µM), most hits filed as inhibitors. 390,000 tested, 4.4% active; note: nearly all actives have a fitted effect of over 50% in size
G9a block: qHTS Assay for Inhibitors of Histone Lysine Methyltransferase G9a; Histone-lysine N-methyltransferase EHMT2 (Homo sapiens), Q96KQ7; G9a H3K9 monomethylation, AlphaScreen, 2 h; Potency, µM (top dose mostly 102 µM), usual class: inhibitors; 350,000 tested, 8.8% active; AID 504332, 2011; note: nearly all actives have a fitted effect of over 75% in size
Target sequence (Q96KQ7 913-1193 limits assumed): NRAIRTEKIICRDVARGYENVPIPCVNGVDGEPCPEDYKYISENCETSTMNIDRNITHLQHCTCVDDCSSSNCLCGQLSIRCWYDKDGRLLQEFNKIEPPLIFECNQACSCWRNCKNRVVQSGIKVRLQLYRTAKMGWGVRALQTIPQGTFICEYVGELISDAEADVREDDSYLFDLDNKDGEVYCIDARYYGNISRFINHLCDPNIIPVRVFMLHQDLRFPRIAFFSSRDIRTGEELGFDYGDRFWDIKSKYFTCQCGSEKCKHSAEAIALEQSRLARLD
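AlphaScreen read-out: biotin-H3K9 peptide (500 nM) methylation by 20 nM enzyme with 20 uM SAM, 2 h at room temperature after 15 min compound preincubation; anti-monomethyl H3K9 antibody plus donor/acceptor beads, 10 min dark.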
HP1b chromo inh: HTS for Inhibitors of HP1-beta Chromodomain Interactions with Methylated Histone Tails. Chromobox protein homolog 1 (Homo sapiens), P83916. AlphaScreen HP1-beta / biotin-H3K9me3 peptide binding. Potency, µM (titrated, usually from 114 µM), usual class: inhibitors. 390,000 tested, 0.56% active. AID 540317, 2011; note: nearly all actives have a fitted effect of over 70% in size
Target sequence (P83916 whole entry, looked up): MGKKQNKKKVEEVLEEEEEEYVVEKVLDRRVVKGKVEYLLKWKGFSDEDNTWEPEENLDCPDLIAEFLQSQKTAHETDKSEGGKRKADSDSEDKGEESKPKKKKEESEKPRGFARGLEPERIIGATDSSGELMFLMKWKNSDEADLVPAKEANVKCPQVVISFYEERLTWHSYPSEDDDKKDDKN
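Compound inhibition of the preformed complex between 50 nM HP1-beta and 50 nM biotinylated H3K9me3 peptide was read by AlphaScreen. Buffer was PBS pH 7.4 with 0.01% Tween-20. Incubations ran 30 min at room temperature, with 10 ug/mL donor/acceptor beads.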
BAZ2B inh: qHTS Assay for Inhibitors of BAZ2B. Bromodomain adjacent to zinc finger domain protein 2B (Homo sapiens), Q9UIF8. AlphaScreen BAZ2B-H3K14Ac peptide displacement. Potency, µM (highest dose often 114 µM), usual class: inhibitors. 360,000 tested, 4.4% active. AID 504333, 2011; note: nearly all actives have a fitted effect of over 60% in size
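Compounds, titrated to a top concentration of 110 uM, were incubated 30 min at room temperature with preformed BAZ2B/acetyl-K14 H3 peptide complex (50 nM each). Proximity signal was measured by AlphaScreen after 20 min with beads.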
Sfp PPTase inh: qHTS Assay for Inhibitors of Bacillus subtilis Sfp phosphopantetheinyl transferase (PPTase). 310,000 tested, 3.5% active. 4'-phosphopantetheinyl transferase ffp (Bacillus subtilis), Q9F4F7. Potency, µM, actives largely listed as inhibitors. Biochemical Sfp PPTase activity, qHTS;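 note: the enzyme is Sfp with the accession as filed and its product quenches rhodamine fluorescence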
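Fluorescence-quenching assay with 15 nM Sfp, 5 uM rhodamine-CoA and 12.5 uM BHQ-2-labelled ybbR peptide in pH 7.6 Hepes/MgCl2 buffer. Enzyme was pre-incubated with compound for 15 min at room temperature. Rate was taken from the 30-min fluorescence change (525/598 nm).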
A number is an active result; [ ] = remark or other dose. A selection: hits, their analogues and other compounds. The true share with any hit is near 12%. Calls come from the whole dose curve; as a rule, active = well fitted curve in the direction sought with a large enough effect; inconclusive = small, poorly fitted or top-dose-only effect, or another doubt; inactive = no such curve, though single readings can be large; an effect the other way counts as inactive or inconclusive.

For Nc1nc2ccccc2n1C(=O)c1ccccc1 the results were JMJD2A Tudor inh inactive, HP1b chromo inh inactive, BAZ2B inh 79µM and Sfp PPTase inh inactive.
Screening COc1ccc(CNc2nc(-c3ccc(N(C)C)cc3)nc3ccccc23)c(OC)c1 returned G9a block inactive[0.501 µM] and Sfp PPTase inh 18µM.
For CCOC(=O)c1c(C)[nH]c(CCC(=O)NCc2cccc(C)c2)c1C the results were JMJD2A Tudor inh inactive, G9a block inactive, HP1b chromo inh inactive and BAZ2B inh inactive.
Fc1ccc(CN2CCSCC2)cc1Br was read as JMJD2A Tudor inh 3.2µM, G9a block 8.9µM, HP1b chromo inh inconclusive, BAZ2B inh 50µM and Sfp PPTase inh inactive.
For CCOc1ccccc1CNC(=O)c1cc(-c2ccc(Cl)s2)nc2ccccc12 the results were JMJD2A Tudor inh inactive, G9a block inactive, HP1b chromo inh inactive and BAZ2B inh inactive.
`COc1ccc(CNC(=O)C(CC(C)C)NS(=O)(=O)c2ccc3c(c2)CCN3C(C)=O)cc1` (centres undefined) gave JMJD2A Tudor inh inactive, G9a block inactive and HP1b chromo inh inactive.
Screening Cc1c(C(=O)NCc2ccc(Cl)cc2)sc2nc3n(c(=O)c12)CCCC3 returned JMJD2A Tudor inh inactive, G9a block 11µM, HP1b chromo inh inactive and BAZ2B inh inactive.
Screening CC1C(=O)Nc2ccc(S(=O)(=O)N3CCCCC3)cc2NC1=O (centres undefined) returned JMJD2A Tudor inh inactive, G9a block inactive, HP1b chromo inh inactive and BAZ2B inh inactive.
For Cc1[nH]c(=O)[nH]c1C(=O)CCCCC(=O)OCC(=O)Nc1ccccn1 the results were JMJD2A Tudor inh 0.79µM, G9a block 1.6µM, HP1b chromo inh inactive, BAZ2B inh 0.89µM and Sfp PPTase inh inactive.
Cc1cccc(C)c1NC(=O)/C(=C/c1ccco1)c1ccccc1 was read as JMJD2A Tudor inh inactive, G9a block 32µM, HP1b chromo inh inactive, BAZ2B inh inactive and Sfp PPTase inh 22µM.
For CCOc1ccc(/C(O)=C2/C(=O)C(=O)N(c3ccccn3)C2c2ccc(C)cc2)c(C)c1 (centres undefined) the results were JMJD2A Tudor inh 35µM, G9a block 50µM, HP1b chromo inh inconclusive, BAZ2B inh inactive and Sfp PPTase inh inactive.
`CN(Cc1ccccc1)C(=O)c1[nH]cnc1C(=O)Nc1ccon1` gave JMJD2A Tudor inh inactive, G9a block inactive[0.501 µM], HP1b chromo inh inactive and BAZ2B inh inactive.
For COCCn1nnnc1C(c1ccccc1)N1CCN(C)CC1 (centres undefined) the results were JMJD2A Tudor inh inconclusive, G9a block inconclusive, HP1b chromo inh inactive, BAZ2B inh inactive and Sfp PPTase inh inactive.
Screening Cc1ccc2c(c1)N(C)/C(=C/c1cccc[n+]1CCO)S2 returned JMJD2A Tudor inh inconclusive, G9a block 32µM, HP1b chromo inh inactive, BAZ2B inh inactive and Sfp PPTase inh inactive.
Screening CCn1nccc1C(=O)Nc1ccc(C(=O)OC(C)C)cc1 returned JMJD2A Tudor inh inactive, G9a block inactive[0.501 µM], HP1b chromo inh inactive, BAZ2B inh inactive and Sfp PPTase inh inactive.
O=C(Cc1ccccc1)NC1CC(=O)N(c2ccccc2)C1 (centres undefined) was read as JMJD2A Tudor inh inactive, G9a block inactive, HP1b chromo inh inactive and BAZ2B inh inactive.
Nc1nc(-c2ccccc2)c(-c2ccccc2)s1 was read as JMJD2A Tudor inh inconclusive, G9a block 39.8µM, HP1b chromo inh inactive, BAZ2B inh inactive and Sfp PPTase inh inactive.
`CC1(C)CC(=O)C(C2C3=C(CC(C)(C)CC3=O)Oc3ccccc32)=C(O)C1` (centres undefined) gave JMJD2A Tudor inh inactive, G9a block 71µM, HP1b chromo inh inactive, BAZ2B inh inactive and Sfp PPTase inh inactive.
CCN(CC)S(=O)(=O)c1ccc(Cl)c(C(=O)Nc2ccc(Cl)cc2[N+](=O)[O-])c1 was read as JMJD2A Tudor inh inconclusive, G9a block 8.9µM, HP1b chromo inh inconclusive, BAZ2B inh inconclusive and Sfp PPTase inh inactive.
`O=[N+]([O-])c1ccc(N2CCN(S(=O)(=O)c3ccccc3)CC2)cc1NCCN1CCOCC1` gave JMJD2A Tudor inh inactive, G9a block 20µM, HP1b chromo inh inactive, BAZ2B inh inactive and Sfp PPTase inh inactive.
